# Data published in PMC5540273 (PLoS ONE, 2017).
# System: IRAK1
# Settings: concentration: 1 μM, replicates: in singlicate; n = 1
# 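Further: KINOMEscan kinase panel screen.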
row,Structure (SMILES),%Inh
1,N#Cc1ccc(-c2cc(-c3c[nH]nc3-c3ccccn3)ccn2)cc1 [GW693028],39%
2,CCc1ccnc(/C=C/c2n[nH]c3cc(Sc4ccccc4C(=O)NC)ccc23)c1,8%
3,Cc1cccc(-c2nc(Nc3ccc4ncsc4c3)c3ccccc3n2)n1 [GW867588],40%
4,O=C1NC(=O)C(N2CCc3ccccc32)=C1c1cccc(Cl)c1 [SB-408010],0%
5,NS(=O)(=O)c1cccc(-c2ccc3ncc(N4CCOCC4)nc3c2)c1 [GSK1535721],1%
6,CN1c2ccc(CNc3ccc(F)cc3)cc2-c2c(cnn2C)S1(=O)=O,0%
7,Cn1ccc2ncnc(Oc3ccc(NC(=O)Nc4ccncc4)c(Cl)c3)c21,8%
8,COc1cc(Nc2nccc(N3CCC(NC(=O)c4cccc(NC(C)=O)c4)C3)n2)cc(OC)c1OC (stereo not shown) [GSK1379754],40%
9,CSc1ccc(-c2cc3ncnc(SCC(=O)O)c3s2)cc1,28%
10,CC(C)(C)n1cnc2c(N)ncnc21 [SKF-97359],0%
11,Cc1nnc(-c2ccc(C)c(-c3ccc(C(=O)Nc4ccc(NS(C)(=O)=O)cc4)cc3)c2)o1 [GW702865],17%
12,COc1ccc(S(=O)(=O)NC2CCN(c3cc(C)nc(Nc4cccc(C#N)c4)n3)CC2)cc1.O=C(O)C(F)(F)F [GSK1653539],0%
13,Cc1c2ccc(N(C)c3ccnc(Nc4cccc(S(N)(=O)=O)c4)n3)cc2nn1Cc1ccccc1.Cl.Cl [GW787226],0%
14,COc1cc2c(cc1OC[C@@H](O)CO)ncc1c3ccc(C#N)cc3[nH]c21,97.2%
15,O=C(NCCCN1CCOCC1)c1cccc(Nc2nccc(Nc3ccc(Oc4ccccc4)cc3)n2)c1 [GW663929],28%
16,Cc1ccc(NC(=O)c2ccnc(N3CCN(C)CC3)c2)cc1-c1ccc(C(=O)NCC2CC2)cc1 [GW775604],0%
17,O=C(Nc1n[nH]c2cc(-c3cccc(F)c3)ccc12)C1CC1 [SB-735464],10%

row,Structure (SMILES),%Inh
1,COc1ccc(Nc2nccc(N3CCC(NC(=O)Nc4cccc(C(C)=O)c4)C3)n2)cc1 (stereo not shown) [GSK1379731],6%
2,COCCNC(=O)c1ccc(-c2cc(C(=O)NC3CC3)cc(F)c2C)cc1 [GW868318],37%
3,COc1ccc(CNC(=O)NC2CCN(c3ccnc(Nc4ccc(OC)cc4)n3)C2)cc1 (stereo not shown) [GSK1379727],28%
4,Nc1nccc(-c2c(-c3ccc(F)cc3)ncn2C2CCN(CC(F)(F)F)CC2)n1 [SB-236560],29%
5,O=C(NCCNc1ccnc(Nc2ccc(F)cc2)n1)Nc1ccccc1F [GSK1379880],15%
6,O=C(Nc1cccc(-c2nn3ncccc3c2-c2ccnc(Nc3cccc(C(F)(F)F)c3)n2)c1)c1c(F)cccc1F [GSK299495],38%
7,COc1ccc(Nc2ncc(C#N)c(Nc3ccccc3C(N)=O)n2)cc1N1CCN(C)CC1.Cl [GSK1558669],99.8%
8,O=c1cc(N2CCOCC2)nc2n(Cc3cccc4ccccc34)ccn12 [GSK2333389],13%
9,Fc1ccc(-c2ncn(CCCN3CCOCC3)c2-c2ccccn2)cc1 [SB-211742],0%
10,CN1c2ccc(NCc3ccc(F)cc3)cc2-c2c(cnn2C)S1(=O)=O,0%
11,Nc1nc(-c2ccc3c(N)n[nH]c3c2)cc(N2CCCC2)n1 [GSK2227430],0%
12,[2H]C([2H])(c1cccc(C(F)(F)F)c1C)n1ccn2c(=O)nc(N3CCOCC3)cc12 [GSK2336394],16%
13,COc1cc2ncn(-c3cc(OCc4sccc4Cl)c(C(N)=O)s3)c2cc1OC [GSK448459],35%
14,COc1cc2c(cc1OCCN1CCN(C)CC1)ncc1c3ccc(C#N)cc3[nH]c21,97.2%
15,Cc1nnc(-c2ccc3occ(-c4ccc(C(C)O)cc4)c3c2)o1 (stereo not shown),31%
16,Cn1cc(-c2ccc3c(c2)CCN3C(=O)Cc2ccccc2Cl)c2c(N)ncnc21 [GSK2608885],0%

# System: IRAK3
# Settings: concentration: 1 μM, replicates: in singlicate; n = 1
row,Structure (SMILES),%Inh
1,N#Cc1ccc(-c2cc(-c3c[nH]nc3-c3ccccn3)ccn2)cc1 [GW693028],0%
2,CCc1ccnc(/C=C/c2n[nH]c3cc(Sc4ccccc4C(=O)NC)ccc23)c1,32%
3,Cc1cccc(-c2nc(Nc3ccc4ncsc4c3)c3ccccc3n2)n1 [GW867588],0%
4,O=C1NC(=O)C(N2CCc3ccccc32)=C1c1cccc(Cl)c1 [SB-408010],0%
5,NS(=O)(=O)c1cccc(-c2ccc3ncc(N4CCOCC4)nc3c2)c1 [GSK1535721],0%
6,CN1c2ccc(CNc3ccc(F)cc3)cc2-c2c(cnn2C)S1(=O)=O,0%
7,Cn1ccc2ncnc(Oc3ccc(NC(=O)Nc4ccncc4)c(Cl)c3)c21,0%
8,COc1cc(Nc2nccc(N3CCC(NC(=O)c4cccc(NC(C)=O)c4)C3)n2)cc(OC)c1OC (stereo not shown) [GSK1379754],85%
9,CSc1ccc(-c2cc3ncnc(SCC(=O)O)c3s2)cc1,0%
10,CC(C)(C)n1cnc2c(N)ncnc21 [SKF-97359],0%
11,Cc1nnc(-c2ccc(C)c(-c3ccc(C(=O)Nc4ccc(NS(C)(=O)=O)cc4)cc3)c2)o1 [GW702865],0%
12,COc1ccc(S(=O)(=O)NC2CCN(c3cc(C)nc(Nc4cccc(C#N)c4)n3)CC2)cc1.O=C(O)C(F)(F)F [GSK1653539],0%
13,Cc1c2ccc(N(C)c3ccnc(Nc4cccc(S(N)(=O)=O)c4)n3)cc2nn1Cc1ccccc1.Cl.Cl [GW787226],36%
14,COc1cc2c(cc1OC[C@@H](O)CO)ncc1c3ccc(C#N)cc3[nH]c21,67%
15,O=C(NCCCN1CCOCC1)c1cccc(Nc2nccc(Nc3ccc(Oc4ccccc4)cc3)n2)c1 [GW663929],63%
16,Cc1ccc(NC(=O)c2ccnc(N3CCN(C)CC3)c2)cc1-c1ccc(C(=O)NCC2CC2)cc1 [GW775604],0%
17,O=C(Nc1n[nH]c2cc(-c3cccc(F)c3)ccc12)C1CC1 [SB-735464],0%

row,Structure (SMILES),%Inh
1,COc1ccc(Nc2nccc(N3CCC(NC(=O)Nc4cccc(C(C)=O)c4)C3)n2)cc1 (stereo not shown) [GSK1379731],0%
2,COCCNC(=O)c1ccc(-c2cc(C(=O)NC3CC3)cc(F)c2C)cc1 [GW868318],23%
3,COc1ccc(CNC(=O)NC2CCN(c3ccnc(Nc4ccc(OC)cc4)n3)C2)cc1 (stereo not shown) [GSK1379727],13%
4,Nc1nccc(-c2c(-c3ccc(F)cc3)ncn2C2CCN(CC(F)(F)F)CC2)n1 [SB-236560],0%
5,O=C(NCCNc1ccnc(Nc2ccc(F)cc2)n1)Nc1ccccc1F [GSK1379880],0%
6,O=C(Nc1cccc(-c2nn3ncccc3c2-c2ccnc(Nc3cccc(C(F)(F)F)c3)n2)c1)c1c(F)cccc1F [GSK299495],0%
7,COc1ccc(Nc2ncc(C#N)c(Nc3ccccc3C(N)=O)n2)cc1N1CCN(C)CC1.Cl [GSK1558669],100%
8,O=c1cc(N2CCOCC2)nc2n(Cc3cccc4ccccc34)ccn12 [GSK2333389],0%
9,Fc1ccc(-c2ncn(CCCN3CCOCC3)c2-c2ccccn2)cc1 [SB-211742],1%
10,CN1c2ccc(NCc3ccc(F)cc3)cc2-c2c(cnn2C)S1(=O)=O,0%
11,Nc1nc(-c2ccc3c(N)n[nH]c3c2)cc(N2CCCC2)n1 [GSK2227430],0%
12,[2H]C([2H])(c1cccc(C(F)(F)F)c1C)n1ccn2c(=O)nc(N3CCOCC3)cc12 [GSK2336394],0%
13,CC(C)(CN)c1nc(-c2ccc(Cl)c(O)c2)c(-c2ccncc2)[nH]1.O=C(O)C(F)(F)F [SB-477794],0%
14,COc1cc2ncn(-c3cc(OCc4sccc4Cl)c(C(N)=O)s3)c2cc1OC [GSK448459],0%
15,COc1cc2c(cc1OCCN1CCN(C)CC1)ncc1c3ccc(C#N)cc3[nH]c21,84%
16,Cc1nnc(-c2ccc3occ(-c4ccc(C(C)O)cc4)c3c2)o1 (stereo not shown),1%
17,Cn1cc(-c2ccc3c(c2)CCN3C(=O)Cc2ccccc2Cl)c2c(N)ncnc21 [GSK2608885],32%
